The values that follow come from PubChem BioAssay (NCI).

About 83,000 compounds went through this panel and 20% of them were active in at least one assay; those are over-represented in the sample as a whole.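 Values shown are percent growth following 48 h exposure of cells in 96-well plates to a single concentration of compound; below 10 was considered active.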 Values without a mark were called inactive. Active and inactive are the calls of the source.

What all share (assay): NCI-60 one-dose screen, 48 h (100 = growth as untreated, 0 = no growth, -100 = all killed)
Holding throughout (settings): 10 µM

For assay [1], the system named is HCT-15 colon.
Assay [2] deals with HT29 colon.
For assay [3], the system named is SNB-75 CNS.
Assay [4] has as its system SNB-19 CNS.
Assay [5] concerns U251 CNS.
Assay [6] deals with PC-3 prostate.
For assay [7], the system named is SK-MEL-5 melanoma.
Assay [8] relates to UACC-62 melanoma.
In assay [9] the test system is LOX IMVI melanoma.
In assay [10] the test system is SK-MEL-28 melanoma.
Assay [11] concerns SK-MEL-2 melanoma.
Assay [12] concerns EKVX NSCLC.
Assay [13] concerns UO-31 renal.
Assay [14] has as its system TK-10 renal.
Assay [15] has as its system ACHN renal.
The test system of assay [16] is CAKI-1 renal.
In assay [17] the test system is A498 renal.
In assay [18] the test system is CCRF-CEM leukemia.
Assay [19] has as its system MOLT-4 leukemia.

On to `NC1CCC(Nc2nc(NCc3ccc(-c4ccccc4O)nc3)c3ncn(C4CCCC4)c3n2)CC1` (configuration not stated), for which the growth in assay [1] was -4.18% (active); in assay [2] it was -22.5% (active); in [3], -70.1% (active); in assay [4], 8.53% (active); in [5] it was -23% (active); in assay [6] it was -3.87% (active). Moreover, the growth in assay [7] was -94.1% (active); in [8], -55% (active); in assay [9], -82.8% (active); in assay [10], -58.9% (active); in assay [11], -81.4% (active); in assay [12], -20.1% (active). Also, the growth was 14.2% in assay [13]; 0.221% (active) in assay [14]; -3.2% (active) in assay [15]; 14.1% in assay [16]; -82.1% (active) in assay [17]; -5.6% (active) in [18]. Besides, the growth in [19] is -11.2% (active).

For the compound `O=S(=O)(NC1c2ccccc2Oc2ccccc21)c1cc(Cl)ccc1Cl`, the growth is 93.7% in assay [1]; 91.4% in [2]; 90.2% in assay [3]; 97.2% in assay [4]; 95.7% in [5]; 88.9% in assay [6]. In addition, the growth in assay [7] was 94.6%; in [8], 93.2%; in assay [9], 96.1%; in assay [10] it was 110%; in [11], 103%; in assay [12] it was 98.6%. Moreover, the growth in assay [13] was 79.3%; in assay [14], 95.6%; in assay [15], 82.7%; in assay [16] it was 88.7%; in assay [17], 94.3%; in [18] it was 74.8%. The growth in [19] is 96.7%.

In the case of `CC(CNC(Cc1ccccc1)c1ccccc1)NC(Cc1ccccc1)c1ccccc1` (configuration not stated), the growth in assay [1] was 30.6%; in [2], 4% (active); in [3], 68.9%; in assay [4], 61.7%; in [5], 34.3%; in assay [6], 40.7%. Also, the growth was 14.2% in [7]; 61.4% in assay [8]; -5.75% (active) in assay [9]; 64.2% in [10]; 73.3% in assay [11]; 26.8% in assay [12]. Moreover, the growth was 37.6% in assay [13]; 60.6% in assay [14]; 47.7% in assay [15]; 15.6% in [16]; 74.5% in [17]; 35.2% in [18]. Besides, in [19], the growth is 14.9%.

In the case of `CC(=O)c1ccc(NCn2nc(-c3ccc(Cl)cc3)oc2=S)cc1`, the growth in assay [1] was 99.3%; in assay [2] it was 98.3%; in assay [3] it was 107%; in assay [4] it was 95.8%; in assay [5] it was 96.1%; in [6] it was 89.9%. Further, the growth is 104% in [7]; 93.3% in assay [8]; 90.3% in assay [9]; 95.5% in assay [10]; 99.3% in assay [11]; 103% in assay [12]. Moreover, the growth in assay [13] is 95.8%; in [14], 95.9%; in [15] it was 96.1%; in [16], 97%; in assay [17], 106%; in assay [18], 103%. Besides, in assay [19], the growth is 81.8%.

With `Cc1ccc2oc(=O)cc(/C(=C3/C=CC=N3)c3ccc[nH]3)c2c1`, the growth in [1] was 5.43% (active); in assay [2], -36.6% (active); in assay [3], 8.89% (active); in assay [4], 16.2%; in [5], -17.2% (active); in [6] it was 8.12% (active). The growth in assay [7] was -59.2% (active); in assay [8], 11.8%; in assay [9] it was 0.877% (active); in assay [10] it was 27.7%; in assay [11] it was 2.71% (active); in assay [12], 16.5%. Also, the growth in assay [13] was 5.2% (active); in assay [14], 1.86% (active); in assay [15] it was 10%; in assay [16], 3.96% (active); in assay [17] it was -9.36% (active); in assay [18], 10.4%. Besides, in assay [19], the growth is -3.84% (active).

Take `Cc1nc2cc(-n3c(-c4ccc(F)cc4)nc4ccccc4c3=O)ccc2n1Cc1ccccc1`: the growth in [1] was 3.41% (active); in [2] it was -23.8% (active); in [3], 6.2% (active); in assay [4] it was 37.9%; in assay [5] it was 9.65% (active); in assay [6], 9.75% (active). In addition, the growth in [7] is -77% (active); in assay [8], 0.751% (active); in assay [9], 6.97% (active); in assay [10] it was -60.3% (active); in assay [11], 31.8%; in assay [12], 55.9%. The growth is 35.7% in assay [13]; 30.5% in assay [14]; 3.65% (active) in [15]; 30.6% in assay [16]; -5.66% (active) in [17]; 65.9% in assay [18]. Besides, the growth in assay [19] was 34.7%.

As to `CC(=O)n1nc(C(=O)OC(C)(C)C)c2cc(F)c(F)cc21`, the growth in [1] is 101%; in assay [2] it was 100%; in [3] it was 80.2%; in assay [4], 94.9%; in assay [5], 104%; in [6], 97.7%. Further, the growth is 87% in assay [7]; 80.3% in assay [8]; 98.2% in [9]; 96.8% in assay [10]; 100% in [11]; 105% in assay [12]. The growth in assay [13] is 92.6%; in assay [14], 113%; in assay [15], 108%; in assay [16], 101%; in assay [17] it was 104%; in assay [18], 97.5%. Besides, in [19], the growth is 95%.

Consider `Cc1nc2ccc(-n3c(-c4ccc(Cl)cc4)nc4ccccc4c3=O)cc2n1Cc1ccccc1`, for which the growth is 77% in assay [1]; 95.6% in assay [2]; 95.9% in [3]; 108% in assay [4]; 89.1% in assay [5]; 58.6% in [6]. In addition, the growth in assay [7] is 66.7%; in assay [8] it was 78.4%; in assay [9] it was 91.9%; in assay [10], 107%; in [11], 96.5%; in assay [12], 90.1%. Moreover, the growth is 59% in assay [13]; 111% in [14]; 91.9% in assay [15]; 81.3% in assay [16]; 89.7% in assay [17]; 80.2% in assay [18]. Also, the growth in assay [19] was 84.1%.
